# Reference: ChEMBL document CHEMBL1961873, “Compounds: GSK PKIS; Assays: Nanosyn kinase panel” (2012)
# What was measured:
# [1] = target: Leukocyte tyrosine kinase receptor (Homo sapiens) (UniProt P29376); conditions: at 1 µM;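 also: each value is the mean inhibition of LTK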
# [2] = target: Tyrosine-protein kinase Lyn (Homo sapiens) (UniProt P07948); conditions: at 0.1 µM
# [3] = target: Tyrosine-protein kinase Lyn (Homo sapiens) (UniProt P07948); conditions: at 1 µM
# [4] = target: Tyrosine-protein kinase Lyn (Homo sapiens) (UniProt P07948); conditions: at 0.1 µM; remark: listed apart in the source
# [5] = target: Tyrosine-protein kinase Lyn (Homo sapiens) (UniProt P07948); conditions: at 1 µM; remark: listed apart in the source
# [6] = target: T1, Tyrosine-protein kinase Mer (Homo sapiens) (UniProt Q12866); conditions: at 0.1 µM
# T1 sequence (whole entry): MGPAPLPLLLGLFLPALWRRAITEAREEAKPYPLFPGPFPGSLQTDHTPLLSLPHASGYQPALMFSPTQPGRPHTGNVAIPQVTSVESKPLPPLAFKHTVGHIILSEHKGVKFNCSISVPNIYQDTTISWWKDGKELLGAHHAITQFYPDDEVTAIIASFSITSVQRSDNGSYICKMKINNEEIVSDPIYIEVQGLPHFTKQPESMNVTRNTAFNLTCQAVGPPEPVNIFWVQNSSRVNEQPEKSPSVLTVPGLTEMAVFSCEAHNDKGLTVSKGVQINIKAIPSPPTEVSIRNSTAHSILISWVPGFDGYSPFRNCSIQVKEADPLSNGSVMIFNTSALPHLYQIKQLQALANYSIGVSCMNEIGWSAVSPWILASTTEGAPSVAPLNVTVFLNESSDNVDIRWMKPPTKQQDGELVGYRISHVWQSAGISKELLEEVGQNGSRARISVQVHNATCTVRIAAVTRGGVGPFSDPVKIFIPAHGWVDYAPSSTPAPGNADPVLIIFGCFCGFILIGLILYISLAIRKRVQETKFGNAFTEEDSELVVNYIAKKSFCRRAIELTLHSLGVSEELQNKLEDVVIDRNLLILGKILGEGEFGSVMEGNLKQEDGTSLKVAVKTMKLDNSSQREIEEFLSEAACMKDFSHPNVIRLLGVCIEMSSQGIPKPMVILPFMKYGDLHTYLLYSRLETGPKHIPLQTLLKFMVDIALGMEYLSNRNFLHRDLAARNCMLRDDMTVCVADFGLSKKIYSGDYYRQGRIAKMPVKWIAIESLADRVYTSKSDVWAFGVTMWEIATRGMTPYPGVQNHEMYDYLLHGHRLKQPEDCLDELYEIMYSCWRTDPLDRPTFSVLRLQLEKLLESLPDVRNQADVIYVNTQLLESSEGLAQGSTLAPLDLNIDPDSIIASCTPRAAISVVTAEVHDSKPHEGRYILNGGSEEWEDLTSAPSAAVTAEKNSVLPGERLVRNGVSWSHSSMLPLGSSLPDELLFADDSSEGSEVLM
# [7] = target: T1, Tyrosine-protein kinase Mer (Homo sapiens); conditions: at 1 µM
# [8] = target: Hepatocyte growth factor receptor (Homo sapiens) (UniProt P08581); conditions: at 0.1 µM
# [9] = target: Hepatocyte growth factor receptor (Homo sapiens) (UniProt P08581); conditions: at 1 µM
# [10] = target: T2, Muscle, skeletal receptor tyrosine-protein kinase (Homo sapiens) (UniProt O15146); conditions: at 0.1 µM
# T2 sequence (whole entry): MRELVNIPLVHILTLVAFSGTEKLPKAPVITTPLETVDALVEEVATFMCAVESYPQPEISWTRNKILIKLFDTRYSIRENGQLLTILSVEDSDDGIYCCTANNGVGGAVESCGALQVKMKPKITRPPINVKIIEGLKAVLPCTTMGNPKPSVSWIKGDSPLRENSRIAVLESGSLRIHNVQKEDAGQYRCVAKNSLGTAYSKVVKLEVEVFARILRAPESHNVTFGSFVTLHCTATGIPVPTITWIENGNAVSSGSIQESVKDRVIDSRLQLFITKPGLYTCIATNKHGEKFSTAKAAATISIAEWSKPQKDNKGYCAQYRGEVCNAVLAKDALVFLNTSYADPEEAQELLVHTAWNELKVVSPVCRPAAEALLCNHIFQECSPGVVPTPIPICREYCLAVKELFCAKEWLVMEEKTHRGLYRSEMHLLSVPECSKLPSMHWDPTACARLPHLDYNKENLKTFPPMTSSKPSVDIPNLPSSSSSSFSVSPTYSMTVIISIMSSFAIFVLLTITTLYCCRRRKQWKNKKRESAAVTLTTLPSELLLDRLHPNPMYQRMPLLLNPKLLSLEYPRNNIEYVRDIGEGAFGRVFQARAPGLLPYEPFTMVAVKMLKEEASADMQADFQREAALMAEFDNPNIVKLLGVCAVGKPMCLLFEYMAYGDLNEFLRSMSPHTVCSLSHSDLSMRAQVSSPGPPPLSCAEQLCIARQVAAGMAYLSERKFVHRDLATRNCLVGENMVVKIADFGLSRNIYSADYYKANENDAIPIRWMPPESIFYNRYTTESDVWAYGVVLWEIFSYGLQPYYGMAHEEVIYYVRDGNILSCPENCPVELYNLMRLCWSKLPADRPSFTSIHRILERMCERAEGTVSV
# [11] = target: T2, Muscle, skeletal receptor tyrosine-protein kinase (Homo sapiens); conditions: at 1 µM
# [12] = target: Platelet-derived growth factor receptor alpha (Homo sapiens) (UniProt P16234); conditions: at 0.1 µM
# [13] = target: Platelet-derived growth factor receptor alpha (Homo sapiens) (UniProt P16234); conditions: at 1 µM
# [14] = system: Platelet-derived growth factor receptor alpha (Homo sapiens), P16234 [D842V]; conditions: at 0.1 µM
# [15] = system: Platelet-derived growth factor receptor alpha (Homo sapiens), P16234 [D842V]; conditions: at 1 µM
# [16] = system: Platelet-derived growth factor receptor alpha (Homo sapiens), P16234 [T674I]; conditions: at 0.1 µM
# [17] = system: Platelet-derived growth factor receptor alpha (Homo sapiens), P16234 [T674I]; conditions: at 1 µM
# [18] = system: Platelet-derived growth factor receptor alpha (Homo sapiens), P16234 [V561D]; conditions: at 0.1 µM
# [19] = system: Platelet-derived growth factor receptor alpha (Homo sapiens), P16234 [V561D]; conditions: at 1 µM
# [20] = target: Platelet-derived growth factor receptor beta (Homo sapiens) (UniProt P09619); conditions: at 0.1 µM;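 also: reported value is the mean percent inhibition of the kinase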
# Sequence of Platelet-derived growth factor receptor alpha (Homo sapiens), P16234 [T674I] (P16234 whole entry T674I): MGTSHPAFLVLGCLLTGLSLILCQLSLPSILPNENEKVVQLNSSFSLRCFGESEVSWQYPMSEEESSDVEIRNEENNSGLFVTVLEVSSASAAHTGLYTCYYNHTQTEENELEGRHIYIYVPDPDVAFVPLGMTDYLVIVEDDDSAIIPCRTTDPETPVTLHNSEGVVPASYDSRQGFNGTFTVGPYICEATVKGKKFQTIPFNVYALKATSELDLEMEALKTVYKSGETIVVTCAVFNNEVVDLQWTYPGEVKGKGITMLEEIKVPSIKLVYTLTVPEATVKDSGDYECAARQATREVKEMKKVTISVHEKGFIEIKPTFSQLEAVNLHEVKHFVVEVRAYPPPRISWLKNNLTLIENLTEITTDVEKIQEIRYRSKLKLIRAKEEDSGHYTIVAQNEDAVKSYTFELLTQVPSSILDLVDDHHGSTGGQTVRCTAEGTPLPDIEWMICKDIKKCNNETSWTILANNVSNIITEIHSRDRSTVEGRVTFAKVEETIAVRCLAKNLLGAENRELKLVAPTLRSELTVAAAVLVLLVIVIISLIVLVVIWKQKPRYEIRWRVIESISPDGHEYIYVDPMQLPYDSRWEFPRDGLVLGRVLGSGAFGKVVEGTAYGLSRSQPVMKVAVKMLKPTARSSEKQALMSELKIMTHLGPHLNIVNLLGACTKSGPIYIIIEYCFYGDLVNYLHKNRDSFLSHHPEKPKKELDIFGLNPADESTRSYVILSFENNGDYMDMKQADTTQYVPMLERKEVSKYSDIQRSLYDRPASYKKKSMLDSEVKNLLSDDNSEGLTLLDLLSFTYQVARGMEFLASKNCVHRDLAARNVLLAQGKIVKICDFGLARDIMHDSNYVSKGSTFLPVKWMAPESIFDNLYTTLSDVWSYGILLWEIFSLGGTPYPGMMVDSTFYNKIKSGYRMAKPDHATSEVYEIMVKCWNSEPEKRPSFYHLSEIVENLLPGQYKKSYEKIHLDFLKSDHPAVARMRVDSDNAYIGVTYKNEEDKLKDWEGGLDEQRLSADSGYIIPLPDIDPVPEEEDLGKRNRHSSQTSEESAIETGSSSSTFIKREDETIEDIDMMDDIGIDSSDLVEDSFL
# Sequence of Hepatocyte growth factor receptor (Homo sapiens) (P08581 whole entry): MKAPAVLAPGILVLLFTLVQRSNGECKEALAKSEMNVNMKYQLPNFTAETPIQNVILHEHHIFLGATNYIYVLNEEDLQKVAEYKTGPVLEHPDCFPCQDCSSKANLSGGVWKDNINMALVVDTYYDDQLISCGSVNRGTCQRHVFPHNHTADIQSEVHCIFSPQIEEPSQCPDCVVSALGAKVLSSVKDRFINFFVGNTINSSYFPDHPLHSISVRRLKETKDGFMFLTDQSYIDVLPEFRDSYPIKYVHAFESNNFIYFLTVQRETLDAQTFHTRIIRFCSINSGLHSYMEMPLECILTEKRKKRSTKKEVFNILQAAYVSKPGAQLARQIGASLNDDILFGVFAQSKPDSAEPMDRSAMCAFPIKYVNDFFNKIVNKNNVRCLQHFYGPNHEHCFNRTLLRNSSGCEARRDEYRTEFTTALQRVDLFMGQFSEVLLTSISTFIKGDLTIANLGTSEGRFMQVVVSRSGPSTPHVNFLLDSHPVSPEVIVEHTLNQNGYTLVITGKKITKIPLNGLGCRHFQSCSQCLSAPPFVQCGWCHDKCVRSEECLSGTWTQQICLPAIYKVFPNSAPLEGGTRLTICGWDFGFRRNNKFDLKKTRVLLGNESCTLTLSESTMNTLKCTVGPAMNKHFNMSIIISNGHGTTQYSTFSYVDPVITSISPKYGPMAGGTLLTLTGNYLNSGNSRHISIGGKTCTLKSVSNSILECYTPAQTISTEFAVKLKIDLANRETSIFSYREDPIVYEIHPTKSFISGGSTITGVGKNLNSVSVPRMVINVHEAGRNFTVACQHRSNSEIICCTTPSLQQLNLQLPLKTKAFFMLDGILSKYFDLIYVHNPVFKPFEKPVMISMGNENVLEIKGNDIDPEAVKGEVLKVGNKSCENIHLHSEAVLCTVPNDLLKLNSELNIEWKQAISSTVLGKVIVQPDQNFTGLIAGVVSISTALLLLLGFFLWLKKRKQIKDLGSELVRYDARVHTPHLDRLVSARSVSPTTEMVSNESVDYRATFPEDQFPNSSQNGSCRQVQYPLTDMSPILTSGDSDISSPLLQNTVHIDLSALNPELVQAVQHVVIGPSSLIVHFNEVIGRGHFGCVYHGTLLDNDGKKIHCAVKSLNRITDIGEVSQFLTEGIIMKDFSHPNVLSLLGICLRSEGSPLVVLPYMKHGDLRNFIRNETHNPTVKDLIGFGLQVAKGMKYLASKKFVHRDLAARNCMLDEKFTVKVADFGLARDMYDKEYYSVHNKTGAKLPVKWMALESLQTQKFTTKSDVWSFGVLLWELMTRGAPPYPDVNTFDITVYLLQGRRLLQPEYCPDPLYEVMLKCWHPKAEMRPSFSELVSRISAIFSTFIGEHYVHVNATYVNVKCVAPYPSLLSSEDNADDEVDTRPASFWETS
# Sequence of Platelet-derived growth factor receptor alpha (Homo sapiens) (P16234 whole entry): as the sequence (P16234 whole entry T674I) above, with I674T counted along it
# Sequence of Platelet-derived growth factor receptor alpha (Homo sapiens), P16234 [V561D] (P16234 whole entry V561D): as the sequence (P16234 whole entry T674I) above, with V561D, I674T counted along it
SMILES,inhibition [1],inhibition [2],inhibition [3],inhibition [4],inhibition [5],inhibition [6],inhibition [7],inhibition [8],inhibition [9],inhibition [10],inhibition [11],inhibition [12],inhibition [13],inhibition [14],inhibition [15],inhibition [16],inhibition [17],inhibition [18],inhibition [19],inhibition [20]
Cc1cc(-c2ccccn2)cc(C)c1/C=C/c1cncc(-c2nn[nH]n2)c1,4.93%,3.33%,14%,0.35%,9.56%,-0.39%,3.73%,2.88%,4.32%,3.02%,5.02%,4.62%,15.4%,-0.56%,2.51%,4.3%,8.72%,3.13%,7.97%,4.53%
N#Cc1cccc(Nc2nccc(-c3cnn4ncccc34)n2)c1,12.7%,6.49%,31.5%,4.82%,22.2%,7.85%,46%,6.82%,17.3%,5.72%,24.6%,16.3%,52.5%,10.5%,48.8%,15.7%,60.5%,23.3%,59.9%,27.2%
Cc1ccc(O)cc1Nc1ccnc2ccc(S(C)(=O)=O)cc12,10.2%,93.2%,96.7%,91.9%,96.2%,3.15%,4.83%,5.51%,-0.38%,2.4%,5.56%,72.2%,85%,88.8%,97.1%,7.4%,14.8%,84.7%,95%,63.8%
COc1ccc2ncnc(Nc3ccc(OCc4ccccc4)cc3)c2c1,-0.07%,2.3%,6.36%,1.2%,4.75%,2.16%,12.9%,-2.88%,2.39%,1.31%,1.74%,4.33%,12.2%,0.76%,1.54%,2.64%,4.95%,1.76%,4.16%,0.54%
ON=C1CCc2cc(-c3nc(C4CCNCC4)[nH]c3-c3ccncc3)ccc21,1.88%,0.17%,2.43%,-0.33%,0.99%,-0.13%,2.76%,0.32%,4.34%,-1.09%,1.9%,2.97%,10.5%,2.44%,6.66%,1%,0.52%,1.54%,6.14%,4.22%
CN(C)c1cc2c(Nc3ccc4c(cnn4Cc4ccccc4)c3)ncnc2cn1,3.01%,2.67%,13.5%,2.82%,10.6%,6.16%,40.9%,5.12%,0.45%,1.76%,1.56%,0%,8.21%,0.65%,4.51%,3.93%,8.69%,0.81%,6.19%,-1%
NS(=O)(=O)c1ccc(Nc2cc(-c3cccc(O)c3)n[nH]2)cc1,3.32%,6.83%,8.1%,3.6%,3.96%,0.91%,6.51%,5.16%,2.36%,4.32%,12.9%,16.7%,40.4%,4.21%,13.8%,12.8%,6.05%,17.7%,49%,9.08%
COc1cccc(-n2nc(C)c3c(N/N=C(\C)c4ccncc4)ncnc32)c1,1.76%,1.67%,2.24%,2.02%,1.38%,1.59%,-0.09%,-1.53%,-2.4%,0.43%,0.36%,1.29%,7.93%,-0.18%,1.8%,1.42%,4.43%,0.1%,0.01%,3.11%
COc1ccc(-c2nn3ncccc3c2-c2ccnc(Nc3cccc(C(F)(F)F)c3)n2)cc1,2.59%,4.45%,12.7%,3.78%,10.3%,1.45%,3.23%,6.61%,12.1%,2.37%,1.14%,1%,5.9%,1.64%,3.19%,2.26%,5.13%,1.12%,5.31%,-0.23%
Nc1nccc(C#Cc2cncnc2Nc2ccc(OCc3cccc(F)c3)c(Cl)c2)n1,2.75%,3.62%,3.49%,3.64%,1.57%,2.77%,9.35%,4.74%,8.47%,4.37%,5.94%,15.4%,15.5%,4.4%,4.87%,5.45%,7.68%,4.25%,4.88%,7.6%
NS(=O)(=O)c1ccc(-c2cc3ccncc3cc2OCc2ccccc2)cc1,14.8%,5.43%,8.06%,4.33%,5.23%,0.4%,1.77%,9.74%,5.85%,1.45%,0.07%,8.15%,13.2%,0.32%,4.83%,3.46%,9.33%,3.67%,6.32%,3.66%
COc1cc(Nc2nccc(-c3cnn4ncccc34)n2)cc(OC)c1,34.1%,3.81%,29.3%,2.46%,23.6%,1.07%,16.6%,4.01%,14.4%,6.23%,42.5%,19.5%,61.9%,12.6%,60.8%,29%,91.9%,37.5%,75.2%,40.2%
